In PubChem BioAssay AID1159580 (chemical genetic matrix, 2015):
About 2,000 (36%) of roughly 5,500 compounds were called active. Roughly 18% stayed inconclusive and do not appear here. Cut-off read from the data, not from the text of the source: active = normalized growth mostly below about 0.91 (no sharp cut-off); inconclusive = no clear call, values can overlap the other calls; inactive = mostly above about 0.92. This is one part of the list.

Assay: chemical genetic growth profiling, strain panel (AID 1159580);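 note: tested at 20 µM; growth read once vehicle control cultures reached saturation at 30 °C; 1 = growth at the plate median or of vehicle wells; lower values mean less growth of the strain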
Conditions: S. cerevisiae deletion strains, growth OD
[1] = locus YHR030C, strain SLT2, hits give low values
[2] = locus YHR079C, strain IRE1, hits give low values
[3] = locus YJL095W, strain BCK1, hits give low values
[4] = locus YJR066W, strain TOR1, hits give low values
[5] = locus YLR113W, strain HOG1, hits give low values
[6] = locus YNL183C, strain NPR1, hits give low values
[7] = locus YOR231W, strain MKK1, hits give low values
[8] = locus YPL256C, strain CLN2, hits give low values

Measured: normalized growth

NC(=NC(=O)c1ccc(Cl)cc1)c1cccs1
active: [5] 0.607 | [8] 0.67
inactive: locus YAR019C, strain CDC15, hits give low values 0.944 | locus YBL105C, strain PKC1, hits give low values 0.964 | locus YBR135W, strain CKS1, hits give low values 0.95 | locus YBR136W, strain MEC1, hits give low values 0.949 | locus YBR160W, strain CDC28, hits give low values 0.951 | locus YDL017W, strain CDC7, hits give low values 0.964 | locus YDL028C, strain MPS1, hits give low values 0.933 | locus YDL101C, strain DUN1, hits give low values 0.969 | locus YDL108W, strain KIN28, hits give low values 0.946 | locus YDL132W, strain cdc53, hits give low values 0.951 | locus YDL214C, strain PRR2, hits give low values 0.8 | locus YDR052C, strain DBF4, hits give low values 0.96 | locus YDR054C, strain cdc34, hits give low values 0.951 | locus YDR226W, strain ADK1, hits give low values 0.951 | locus YDR477W, strain SNF1, hits give low values 0.828 | locus YER123W, strain YCK3, hits give low values 0.81 | locus YER133W, strain GLC7, hits give low values 0.775 | locus YFL009W, strain cdc4, hits give low values 0.954 | locus YFL029C, strain CAK1, hits give low values 0.949 | locus YFR003C, strain YPI1, hits give low values 0.959 | locus YFR019W, strain FAB1, hits give low values 0.938 | locus YFR028C, strain CDC14, hits give low values 0.948 | locus YGR040W, strain KSS1, hits give low values 0.833 | locus YGR052W, strain FMP48, hits give low values 0.794 | locus YGR092W, strain DBF2, hits give low values 0.533 | [1] 0.902 | [2] 0.698 | locus YHR082C, strain KSP1, hits give low values 0.934 | locus YHR205W, strain SCH9, hits give low values 0.798 | locus YIL147C, strain SLN1, hits give low values 0.956 | [3] 0.795 | locus YJL128C, strain PBS2, hits give low values 0.921 | locus YJL157C, strain FAR1, hits give low values 0.833 | locus YJR016C, strain ILV3, hits give low values 0.957 | locus YJR066W, strain TOR1 (second series), hits give low values 0.904 | [4] 0.884 | locus YKL048C, strain ELM1, hits give low values 0.901 | locus YKL067W, strain YNK1, hits give low values 0.824 | locus YKL101W, strain HSL1, hits give low values 0.877 | locus YKL193C, strain SDS22, hits give low values 0.942 | locus YKL203C, strain TOR2, hits give low values 0.9 | locus YLR133W, strain CKI1, hits give low values 0.83 | locus YLR403W, strain SFP1, hits give low values 0.789 | locus YML070W, strain DAK1, hits give low values 0.774 | locus YMR001C, strain CDC5, hits give low values 0.948 | locus YMR205C, strain PFK2 (second series), hits give low values 0.836 | locus YMR277W, strain FCP1, hits give low values 0.942 | locus YNL006W, strain LST8, hits give low values 0.97 | locus YNL020C, strain ARK1, hits give low values 0.821 | locus YNL161W, strain CBK1, hits give low values 0.95 | [6] 0.721 | locus YNL207W, strain RIO2, hits give low values 0.949 | locus YNL222W, strain SSU72, hits give low values 0.957 | locus YNL307C, strain MCK1 (second series), hits give low values 0.82 | locus YOL078W, strain AVO1, hits give low values 0.944 | locus YOL136C, strain PFK27, hits give low values 0.774 | locus YOR061W, strain CKA2, hits give low values 0.82 | locus YOR119C, strain RIO1, hits give low values 0.834 | [7] 0.734 | locus YOR329C, strain SCD5, hits give low values 0.949 | locus YPL031C, strain PHO85, hits give low values 0.8 | locus YPL153C, strain RAD53, hits give low values 0.844 | locus YPL204W, strain HRR25, hits give low values 0.806 | locus YPL209C, strain IPL1, hits give low values 0.955 | locus YPR025C, strain CCL1, hits give low values 0.953 | locus YPR106W, strain ISR1, hits give low values 0.932 | locus YPR111W, strain DBF20, hits give low values 0.915 | strain NNK1, hits give low values 0.932 | strain TSCII, hits give low values 0.939

CC/C=C\C/C=C\C/C=C\C/C=C\C/C=C\CCCC(=O)OCC
inactive: [1] 0.979 | [2] 0.924 | [3] 0.945 | [4] 0.94 | [5] 0.902 | [6] 0.927 | [7] 0.949 | [8] 0.897
